FAS TE block: blocks the thioesterase domain of human fatty acid synthase | inhibition, % at 15 µM | P49327 | AID 602261 | recombinant FAS-TE, OMFH fluorogenic substrate, fluorescence endpoint | 360,000 compounds, 0.67% hits;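 active means compounds whose normalised, plate-corrected inhibition of enzyme fluorescence in the single-dose primary screen is 50% or more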;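 further: 0% = DMSO with enzyme and 100% = substrate without enzyme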
Target sequence (P49327 whole entry, looked up, the tested form may be a part): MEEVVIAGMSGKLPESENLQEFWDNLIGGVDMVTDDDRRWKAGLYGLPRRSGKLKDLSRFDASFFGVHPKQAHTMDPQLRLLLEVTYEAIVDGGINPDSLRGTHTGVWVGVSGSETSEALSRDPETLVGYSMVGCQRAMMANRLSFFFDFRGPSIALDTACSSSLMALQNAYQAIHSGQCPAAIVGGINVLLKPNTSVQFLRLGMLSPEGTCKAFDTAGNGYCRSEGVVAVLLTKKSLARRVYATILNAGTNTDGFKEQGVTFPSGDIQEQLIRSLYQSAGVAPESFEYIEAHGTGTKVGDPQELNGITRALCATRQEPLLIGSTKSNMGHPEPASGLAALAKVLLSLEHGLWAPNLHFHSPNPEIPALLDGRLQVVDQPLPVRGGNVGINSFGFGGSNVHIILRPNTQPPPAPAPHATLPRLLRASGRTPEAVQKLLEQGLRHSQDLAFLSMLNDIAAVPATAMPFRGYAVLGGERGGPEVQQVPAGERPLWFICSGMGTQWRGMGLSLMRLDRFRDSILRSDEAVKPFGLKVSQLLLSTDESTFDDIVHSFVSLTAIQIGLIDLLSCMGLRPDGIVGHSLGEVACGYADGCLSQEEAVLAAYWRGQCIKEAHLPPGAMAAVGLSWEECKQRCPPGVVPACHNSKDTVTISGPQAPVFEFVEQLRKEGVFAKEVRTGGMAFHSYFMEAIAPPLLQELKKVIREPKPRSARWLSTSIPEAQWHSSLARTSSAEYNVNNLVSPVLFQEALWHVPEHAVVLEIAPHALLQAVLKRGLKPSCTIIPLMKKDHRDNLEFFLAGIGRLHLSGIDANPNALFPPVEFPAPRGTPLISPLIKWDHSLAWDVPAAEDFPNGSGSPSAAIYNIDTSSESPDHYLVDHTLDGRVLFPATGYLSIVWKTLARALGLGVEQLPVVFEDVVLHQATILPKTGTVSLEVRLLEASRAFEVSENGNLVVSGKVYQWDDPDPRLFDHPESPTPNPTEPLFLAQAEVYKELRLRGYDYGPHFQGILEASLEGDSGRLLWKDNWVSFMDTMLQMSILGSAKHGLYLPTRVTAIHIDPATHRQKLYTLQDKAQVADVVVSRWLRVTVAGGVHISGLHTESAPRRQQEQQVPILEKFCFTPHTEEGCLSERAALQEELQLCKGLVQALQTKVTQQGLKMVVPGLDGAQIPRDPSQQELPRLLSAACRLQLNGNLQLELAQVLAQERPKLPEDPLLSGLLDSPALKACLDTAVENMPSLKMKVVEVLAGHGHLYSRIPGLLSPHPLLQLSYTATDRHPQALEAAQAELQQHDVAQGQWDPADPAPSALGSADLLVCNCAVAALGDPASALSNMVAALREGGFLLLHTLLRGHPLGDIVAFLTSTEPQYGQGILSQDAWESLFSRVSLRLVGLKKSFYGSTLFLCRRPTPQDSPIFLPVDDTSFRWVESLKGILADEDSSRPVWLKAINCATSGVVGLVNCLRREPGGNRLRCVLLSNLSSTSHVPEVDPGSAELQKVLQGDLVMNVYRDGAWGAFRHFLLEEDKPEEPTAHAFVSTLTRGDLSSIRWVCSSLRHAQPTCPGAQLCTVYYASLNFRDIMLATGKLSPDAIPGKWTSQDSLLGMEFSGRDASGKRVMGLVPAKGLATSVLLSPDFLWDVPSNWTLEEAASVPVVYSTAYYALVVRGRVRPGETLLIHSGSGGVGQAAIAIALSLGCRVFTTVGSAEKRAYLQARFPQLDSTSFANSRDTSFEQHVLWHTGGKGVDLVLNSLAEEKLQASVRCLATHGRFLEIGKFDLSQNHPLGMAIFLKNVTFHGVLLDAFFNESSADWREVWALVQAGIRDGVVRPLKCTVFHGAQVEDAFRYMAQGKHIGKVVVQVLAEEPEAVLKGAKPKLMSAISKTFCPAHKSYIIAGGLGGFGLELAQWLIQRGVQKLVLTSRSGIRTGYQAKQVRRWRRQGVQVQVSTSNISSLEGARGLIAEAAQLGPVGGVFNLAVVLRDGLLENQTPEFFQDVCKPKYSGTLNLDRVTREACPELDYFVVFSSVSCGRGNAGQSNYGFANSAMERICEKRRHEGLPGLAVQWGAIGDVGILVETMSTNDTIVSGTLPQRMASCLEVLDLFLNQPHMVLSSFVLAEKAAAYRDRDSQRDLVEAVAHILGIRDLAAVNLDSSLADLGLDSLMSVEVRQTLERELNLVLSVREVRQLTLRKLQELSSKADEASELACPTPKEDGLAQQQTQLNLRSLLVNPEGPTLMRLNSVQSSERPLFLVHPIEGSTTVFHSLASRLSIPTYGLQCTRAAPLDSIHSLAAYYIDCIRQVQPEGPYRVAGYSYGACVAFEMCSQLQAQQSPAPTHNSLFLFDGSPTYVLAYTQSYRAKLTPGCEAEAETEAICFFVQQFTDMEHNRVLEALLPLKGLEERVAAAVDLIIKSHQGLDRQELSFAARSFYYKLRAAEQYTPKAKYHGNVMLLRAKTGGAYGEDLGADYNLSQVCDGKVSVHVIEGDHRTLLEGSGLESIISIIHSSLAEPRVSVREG
rCAG binder: r(CAG) repeat RNA binding; TO-PRO-1 dye displacement fluorescence; inhibition, % at 3 µM; 370,000 compounds, 1.3% hits;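 active means inhibition above the plate cutoff, the mean of all test compounds on that plate plus 3 SD, cut at about 35% in these data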;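 further: 0% = DMSO alone and 100% = 100 µM mitoxantrone as full dye displacement; higher means more dye released from RNA so lower well fluorescence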
Myeloid diff 2: compounds promoting myeloid differentiation; ER-HoxA9 myeloid progenitors, lysozyme-GFP differentiation, flow cytometry; calls only at 10 µM; 360,000 compounds, 1% hits; AID 624256;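 active means normalized GFP-positive differentiation at or above the plate's own cutoff, the solvent-only control mean plus 3 SD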;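 further: cells exposed to compound for four days before flow analysis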
MPTP block: inhibitors of mitochondrial permeability transition pore. inhibition, % at 10 µM. isolated mouse mitochondria, Ca2+ swelling absorbance, 30 min. 360,000 compounds, 1.4% hits;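 active means inhibition of 50% or more, scaled per plate between neutral and stimulator controls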;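 further: 0% = DMSO wells given calcium and 100% = 1 mM EGTA wells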
GRIN3A LBD mod: modulates the human NR3A ligand-binding domain | Tm shift relative to glycine control, % at 25 µM | AID 1259313 | NR3A LBD differential scanning fluorimetry, Tm shift; 0% = protein alone, 100% = glycine-bound protein | 340,000 compounds, 2.5% hits;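 active means melting temperature shift of at least 10% of the positive control shift, at one fixed dose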
rCAG binder conf: r(CAG) RNA repeat binding, confirmation; shares compounds with rCAG binder; TO-PRO-1 dye displacement fluorescence; inhibition, % at 3 µM; 4,300 compounds, 70% hits; AID 652065;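 active means inhibition above a per-plate cutoff, the mean inhibition of sample wells plus 3 SD, cut at about 35% in these data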;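 further: loss of TO-PRO-1 fluorescence as compound displaces dye from 1x1 AA loop RNA; 0% = DMSO only wells and 100% = 100 µM mitoxantrone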
DNA CAG counter: counter-screen for rCAG RNA binders: DNA CAG dye complex inhibitors | AID 652068 | d(CAG) DNA oligo TO-PRO-1 dye displacement, fluorescence | 4,300 compounds, 94% hits | inhibition, % at 3 µM | shares compounds with rCAG binder;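 active means inhibition above its plate's cutoff, the mean test-well inhibition plus 3 SD, cut at about 4.8% in these data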;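 further: 0% = DNA dye mix with DMSO and 100% = 100 µM mitoxantrone; hits displace the dye from DNA and so lower well fluorescence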
An asterisk follows results filed as active. An excerpt weighted towards active compounds, which were near 5.7% of everything screened.

How did O=C(CSCc1ccc(Cl)cc1)Nc1ccc(Br)cc1C(=O)O do in these assays?
FAS TE block: 2.6; rCAG binder: 43.9*; Myeloid diff 2: inactive; MPTP block: 4.2; GRIN3A LBD mod: -2.6; rCAG binder conf: 36.0*; DNA CAG counter: 8.7*

How did COC(=O)[C@]12C[C@H](CC(=O)NCc3ccccc3)C(=O)N(Cc3ccccc3)C1=C[C@H](C(C)(C)C)O[C@@H]2C do in these assays?
rCAG binder: 0.6

What do the screens show for `O=[N+]([O-])c1ccc(-c2cnc3ccccc3n2)cc1`?
FAS TE block: 9.9; rCAG binder: -2.1; Myeloid diff 2: inactive; MPTP block: -0.8; GRIN3A LBD mod: 4.3

What do the screens show for `Cn1cc(CCOCc2ccccc2)c2ccccc21`?
rCAG binder: 2.5

Results for O=C(O)c1cccc(N2C(=O)C3C4C=CC(C4=C(c4ccccc4)c4ccccc4)C3C2=O)c1 (configuration not stated) ?
FAS TE block: 36.4; rCAG binder: 34.7*; Myeloid diff 2: inactive; MPTP block: -0.3; GRIN3A LBD mod: -0.3; rCAG binder conf: 46.8*; DNA CAG counter: 11.5*

What do the screens show for `c1ccc(Cc2cnc(N3CCN(Cc4cccc(-c5ccsc5)n4)CC3)nc2)cc1`?
rCAG binder: 3.4

What do the screens show for `Cc1[nH]c2ccccc2c1/C=N\NC(=O)c1ccccc1Cl`?
FAS TE block: -3.2; rCAG binder: 4.6; Myeloid diff 2: inactive; MPTP block: 0.7

Results for Cc1ccc(S(=O)(=O)N/N=C/c2ccc(OS(=O)(=O)c3ccc(C)c([N+](=O)[O-])c3)cc2)cc1 ?
FAS TE block: 29.0; rCAG binder: 35.2*; Myeloid diff 2: inactive; MPTP block: 2.5; GRIN3A LBD mod: 5.6; rCAG binder conf: 49.5*; DNA CAG counter: 15.1*

What do the screens show for `N#Cc1ccc(S(=O)(=O)N2CCCc3nc(-c4ccccc4)ccc32)cc1`?
rCAG binder: 3.0

How did CC(=O)/C(N=Nc1ccc(C(=O)O)cc1[N+](=O)[O-])=C(\C)O do in these assays?
FAS TE block: -6.9; rCAG binder: 1.1; Myeloid diff 2: inactive; MPTP block: -1.5; GRIN3A LBD mod: 0.3

What do the screens show for `COC(=O)[C@]12C[C@H](CC(=O)NCC34CC5CC(CC(C5)C3)C4)C(=O)N(Cc3cccc4ccccc34)C1=C[C@H](C(C)C)O[C@@H]2C1CC1`?
rCAG binder: 9.4

Results for Cc1cc(-c2cc(NC(=O)Cc3c[nH]c4ccccc34)ccc2N(C)c2cccnc2)ccc1F ?
rCAG binder: 12.7

What do the screens show for `O=C(OCCNc1nc(-c2ccccc2)nc2ccccc12)c1cccnc1`?
FAS TE block: 8.5; rCAG binder: -0.1; Myeloid diff 2: inactive; MPTP block: 1.1; GRIN3A LBD mod: -6.6

How did Cc1cc(N)n2nc(-c3ccccc3)cc2n1 do in these assays?
FAS TE block: -6.2; rCAG binder: 0.7; Myeloid diff 2: inactive; MPTP block: 0.1; GRIN3A LBD mod: -21.6

What do the screens show for `Cc1cccn2c(=O)c3cc(C#N)c(=NC(=O)c4cccs4)n(CC(C)C)c3nc12`?
FAS TE block: 16.2; rCAG binder: 2.2; Myeloid diff 2: inactive; MPTP block: 17.9; GRIN3A LBD mod: -19.7

What do the screens show for `Clc1ccc(-c2nc3ccc(Br)cn3c2Cc2cccc(Cl)c2)cc1`?
FAS TE block: 27.0; rCAG binder: 37.6*; Myeloid diff 2: inactive; MPTP block: 1.6; rCAG binder conf: 32.5; DNA CAG counter: 9.2*

How did COc1ccc(C(=O)NNC(=S)NC(=O)c2cc(-c3ccccc3)nc3ccccc23)cc1 do in these assays?
FAS TE block: 17.4; rCAG binder: 65.5*; Myeloid diff 2: inactive; MPTP block: 34.4; GRIN3A LBD mod: 14.3*; rCAG binder conf: 78.5*; DNA CAG counter: 33.2*

What do the screens show for `CC(=O)Nc1ccc(S(=O)(=O)CC(=O)CS(=O)(=O)c2ccc(NC(C)=O)cc2)cc1`?
FAS TE block: -11.4; rCAG binder: 39.1*; Myeloid diff 2: inactive; MPTP block: 0.0; rCAG binder conf: 7.5; DNA CAG counter: 3.9

How did O=C(/C=C/c1ccco1)NC(=S)Nc1cccc([N+](=O)[O-])c1 do in these assays?
FAS TE block: 13.5; rCAG binder: 53.7*; Myeloid diff 2: inactive; MPTP block: 2.8; GRIN3A LBD mod: 1.9; rCAG binder conf: 33.5; DNA CAG counter: 18.4*

How did O=C(O)c1cccc(NC(=S)NC(NC(=O)c2cccc([N+](=O)[O-])c2)C(Cl)(Cl)Cl)c1 (configuration not stated) do in these assays?
FAS TE block: 17.4; rCAG binder: 52.9*; Myeloid diff 2: inactive; MPTP block: 3.5; GRIN3A LBD mod: -8.6; rCAG binder conf: 30.2; DNA CAG counter: 8.7*

Results for COc1cccc(CNC(=O)C2CCC(CNS(=O)(=O)c3cccc4cccnc34)CC2)c1OC (configuration not stated) ?
rCAG binder: 1.2

How did FC(F)(F)c1cccc(-c2ccc(/C=N/Nc3nncc(-c4ccccc4)n3)o2)c1 do in these assays?
FAS TE block: 7.2; rCAG binder: 1.0; Myeloid diff 2: inactive; MPTP block: 4.2; GRIN3A LBD mod: -6.3

Results for CC(C)c1ccc(C(O)P(=O)(OC2CCCCC2)OC2CCCCC2)cc1 (configuration not stated) ?
FAS TE block: 25.2; rCAG binder: -6.0; Myeloid diff 2: inactive; MPTP block: 16.3; GRIN3A LBD mod: -0.6

What do the screens show for `C=CCOc1ccc(Br)cc1/C=C1\NC(=S)N(C(C)=O)C1=O`?
FAS TE block: 1.4; rCAG binder: 65.8*; Myeloid diff 2: inactive; MPTP block: 1.7; GRIN3A LBD mod: -7.0; rCAG binder conf: 48.7*; DNA CAG counter: 15.2*

Results for CCc1nc2c(OCC3CCCCC3)cccn2c1N(C=O)Cc1ccc(OC)cc1 ?
FAS TE block: 21.2; rCAG binder: 2.9; Myeloid diff 2: inactive; MPTP block: -0.6

Bioassay records as filed in PubChem.
